In PubChem BioAssay AID720553 (National Center for Advancing Translational Sciences (NCATS), 2013) one finds activity change data, which are given here for 86 compounds.

Hit rate of the full screen: of about 340,000 compounds, about 3,300 (0.97%) were called active.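 How the source made its calls: active means maximum activity change below -70%; inconclusive means maximum activity change from -70% to -50%; inactive means maximum activity change above -50%.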 For the sample, actives were picked, then their nearest neighbours and some compounds at random.
On the % scale 0 is the no-effect control and ±100 the full control effect.

For the test, the system named is Potassium voltage-gated channel subfamily H member 2, brain isoform KCNH2 3.1 (human). Nature of the test: qHTS for Inhibitors of KCHN2 3.1: Mutant qHTS. As to conditions: U2OS KCNH2 3.1, thallium flux FluxOr; stronger effect = lower value. A digest of the protocol:
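We transduce U2OS cells with the mutant 3.1 virus, culture them overnight, load FluxOr with Red40 quencher for 45 min, then add stimulation buffer and read kinetically for 2 min to derive a normalized rate constant.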
Background: Quantitative high-throughput screening tests each substance at several concentrations.
For the compound `O=C(Nc1ccnn1C1CCN(Cc2cccc(OCCO)c2)CC1)C1CCCC1`, the activity change is 5.49% (inactive). The figure for `COc1ccc(NC(=O)N(C)C[C@H]2Oc3ncc(C#C[C@@H](C)O)cc3C(=O)N([C@H](C)CO)C[C@H]2C)cc1` is -1.97% (inactive); for `Cc1cccc(N2C(=O)N3[C@H](c4ccc(F)cc4)[C@@H]4C(=O)N(C5CCCCC5)C(=O)[C@@H]4[C@]3(Cc3ccccc3)C2=O)c1` it is -81.5% (active).

Turning to `COCCN1Cc2cccc(C(=O)Nc3ccccc3OC)c2C1=O`, the activity change was -4.17% (inactive). Next, `Cc1ccc(C(c2nnnn2CS(=O)(=O)c2ccc(C)cc2)N2CCC(C)CC2)cc1` (stereo unspecified): -72.8% (active); `C#CCOCCOCCOCCNc1nc(N2CCN(C(=O)C(Cc3ccc(O)cc3)n3cc(C(N)CC(C)C)nn3)CC2)nc(N2CCN(C(=O)C(Cc3ccc(O)cc3)n3cc(C(N)C(C)CC)nn3)CC2)n1` (stereo unspecified): -9.18% (inactive). As for `O=C(CSc1nc2[nH]ncc2c(=O)n1-c1ccccc1)N1CCCc2ccccc21`, the activity change is -184% (active). For `COc1ccccc1-n1c(SCC(=O)Nc2ccc(Cl)cc2)nc(O)c(Cc2ccccc2)c1=O`, the activity change is 4.83% (inactive). Next, `C=CCN1CCN(c2ccncc2S(=O)(=O)N2CCN(C)CC2)CC1`: -3.97% (inactive); `Cc1c(CN2CCC(n3nccc3NC(=O)CCc3ccccc3)CC2)cnn1C`: 6.8% (inactive).

Consider `CCCC(NC(=O)c1ccccc1)c1nc2ccccc2n1Cc1ccc(C(=O)OC)o1` (stereo unspecified), for which the activity change is -82% (active).

Consider `COc1ccc(C(=O)Nc2sc(C)c(C)c2CN2CCOCC2)cc1`, for which the activity change was 0.971% (inactive). With `N#CC1(Nc2ccc3c4c(cccc24)CC3)CCCCC1`, the activity change was 0.638% (inactive).

Take `Cc1cc(C)c2cc(C#N)c(N3CCNCC3)nc2c1`: the activity change is 15.5% (inactive). Take `CN(CC#CCC(c1ccccc1)c1ccccc1)C(C)(C)C`: the activity change was -77% (active). Next, `CCc1nc2c(=O)[nH]cnc2o1`: 2.34% (inactive); `COCCCN1C(=O)C(CC(=O)NCc2cccs2)CC(C(=O)N2CCOCC2)=C1C` (stereo unspecified): 3.81% (inactive). Next, `CCn1ccnc1CN(C)Cc1nc(-c2ccc3c(c2)OCO3)no1`: -1.19% (inactive). For the compound `S=C1SCN(CCN2CCOCC2)CN1Cc1ccccc1`, the activity change is -10.5% (inactive).

For the compound `CCCS(=O)(=O)N1CCC(CCOc2ccccc2)(C(=O)OCC)CC1`, the activity change was -4.06% (inactive). Next, `COc1ccc(C(CNC(=O)c2ccc(OCc3cscn3)cc2)N2CCCC2)cc1` (stereo unspecified): -4.07% (inactive).

On to `Cc1[nH]c2ccccc2c1C(=O)C(=O)NCc1nnnn1-c1cccc(F)c1`, for which the activity change was -6.04% (inactive). The figure for `Cn1c(=O)c(=O)n(C)c2cc(S(=O)(=O)CCC(=O)N3CCCCC3)ccc21` is -86.6% (active); for `COc1ccc2[nH]c(C)c(CCN(Cc3cccs3)C(=S)Nc3ccccc3OC)c2c1` it is -8.67% (inactive); for `O=C(Nc1nnc(-c2ccccc2)o1)c1cc(-c2cccs2)nc2ccccc12` it is -3.38% (inactive). As to `O=C(NC1CCCC1)c1cc(-c2ccccc2)on1`, the activity change was 4.52% (inactive). Next, `CC(C)c1c(C(=O)N/N=C/c2ccc(-c3ccccc3)cc2)nnn1-c1nonc1N`: -1.92% (inactive); `Cc1ccc(S(=O)(=O)N2C[C@@H](C)[C@]3(C2)[C@H](O)[C@H](OC(=O)NCc2ccccc2)C[C@H]2C(=O)N(c4ccccc4)C(=O)[C@H]23)cc1`: 5.25% (inactive). Next, `Cc1nnc(SC(C)C(=O)c2c[nH]c3ccccc23)n1C1CC1` (stereo unspecified): -8.46% (inactive); `CCOC(=O)N1CCN(Cc2nc(N)nc(Nc3ccc(C)cc3)n2)CC1`: -78.5% (active); `CSCCC(NC(=O)COc1ccccc1)C(=O)OCCOc1ccc(F)cc1` (stereo unspecified): -11.8% (inactive). As for `N#CCSc1ccccc1NC(=O)CN1C(=O)NC(CCc2ccccc2)C1=O` (stereo unspecified), the activity change was 0.381% (inactive). Next, `COC(=O)c1ccc(Cc2ccccc2)o1`: 10.6% (inactive). The figure for `CC1=C(C(=O)OCC2CCCCC2)C(c2ccc(F)cc2)NC(=O)N1` (stereo unspecified) is -100% (active); for `O=C(NC1CCN(Cc2ccccc2)CC1)c1cc(Br)c(Br)[nH]1` it is 0.925% (inactive); for `COc1cccc(OCC(=O)NCCS(=O)(=O)N2CCN(c3ccccc3)CC2)c1` it is -1.4% (inactive). Next, `O=C(c1ccc(N2CCCC2=O)cc1)N1CCN(c2ccc(C(F)(F)F)cc2[N+](=O)[O-])CC1`: 6.83% (inactive); `Cc1csc(=O)n1CCC(=O)OCC(=O)Nc1ccc(N2CCOCC2)cc1`: 26.4% (inactive).

Consider `CCOC(=O)c1c(S(=O)(=O)Nc2cccc(Cl)c2)c(C)n(C)c1C`, for which the activity change is -89.7% (active). For the compound `COc1ccccc1OCCNC(=O)c1cc([N+](=O)[O-])cc([N+](=O)[O-])c1`, the activity change is -8.81% (inactive). The figure for `O=C(Nc1ccc(N2CCCCC2)cc1)c1cc(S(=O)(=O)N2CCOCC2)ccc1F` is -0.576% (inactive); for `C[C@H](CO)N1C[C@H](C)[C@@H](CN(C)S(=O)(=O)c2ccc(Oc3ccccc3)cc2)OCc2cn(nn2)CCCC1=O` it is 2.39% (inactive); for `CCn1c(CN2C(=O)CSc3ccccc32)n[nH]c1=S` it is -86.9% (active). The figure for `Cc1cc(=O)oc2cc(NC(=O)C(C)Oc3ccccc3)ccc12` (stereo unspecified) is 16.9% (inactive). Next, `Cc1ccc(NC(=O)c2ccco2)cc1`: 4.6% (inactive).

With `Cc1cc(=O)c2ccc(NC(=O)c3ccccc3)cc2[nH]1`, the activity change is 3.07% (inactive).

Consider `Cc1[nH]c2ccccc2c1CCN(Cc1cccs1)C(=S)NC(C)(C)C`, for which the activity change is -70.5% (active). Next, `COc1ccc(Cl)cc1NC(=O)CN(C)C(=O)c1cn(-c2ccccc2)nc1-c1cccs1`: -9.77% (inactive); `C[C@@H]1Cn2cnc(C(=O)Nc3ccc(CNC(=O)OC(C)(C)C)cc3)c2C(=O)N1`: -19.4% (inactive). Consider `C[C@H]1CN([C@@H](C)CO)C(=O)CCCn2nncc2CO[C@@H]1CN(C)S(=O)(=O)c1cccc(C#N)c1`, for which the activity change is -3.59% (inactive). Next, `C#CC(CCN1CCCCC1)(OC)c1ccccc1` (stereo unspecified): 58.1% (inactive); `Cc1nc2nc[nH]n2c(=O)c1NC(=O)c1cccc(OCC(C)C)c1`: -182% (active). The figure for `NC(CSC(c1ccccc1)(c1ccccc1)c1ccc(-c2ccccc2)cc1)C(=O)O` (stereo unspecified) is -0.906% (inactive); for `COc1ccc(CCNC(=O)COC(=O)C2CC2C)cc1` (stereo unspecified) it is 5.06% (inactive); for `COc1cc(NC(=O)c2ccccc2NS(=O)(=O)c2ccc(Cl)s2)cc(OC)c1` it is -9.39% (inactive).

Regarding `COc1cc(C(=O)NC2CCN(Cc3ccccc3)CC2)cc(Cl)c1OC(C)C`, the activity change was -16.6% (inactive). For the compound `CC(NC(=O)c1cc(-c2ccccc2)on1)c1ccccc1` (stereo unspecified), the activity change was -114% (active). Next, `C[C@H]1CN([C@@H](C)CO)S(=O)(=O)c2ccc(Br)cc2O[C@H]1CN(C)C(=O)c1cnccn1`: 10.6% (inactive); `COc1cc(-c2nnc(NC(=O)CS(=O)(=O)c3ccc(Cl)cc3)o2)cc(OC)c1OC`: 3.81% (inactive); `Cc1nn(-c2ccccc2)c2c1C(=O)NC(=O)C(C)(C)C2`: -21.5% (inactive).

`Cn1c(CNC(=O)c2ccccc2F)nnc1SCc1ccc(F)cc1`: the activity change was 18.4% (inactive). Next, `O=C(CSc1nnc(-c2ccccn2)n1-c1ccccc1)Nc1ccc2c(c1)OCO2`: 2.89% (inactive); `CCOc1ccc(S(=O)(=O)NCCC(=O)NNC(=O)c2ccc(F)cc2)cc1`: 7.87% (inactive); `COc1ccc(NC(=O)CN2C(=O)CSC2=O)cc1`: 5.91% (inactive). Take `Cc1ccc2sc(N(CCN(C)C)C(=O)/C=C/c3cccs3)nc2c1C`: the activity change is -90.5% (active).

On to `O=C(/C=C/c1ccc(Cl)cc1)N1CCN(c2ccccc2[N+](=O)[O-])CC1`, for which the activity change was -108% (active). Next, `COc1ccc(C2=NS(=O)(=O)N(C)C(C(=O)N(C)Cc3ccccc3)=C2)cc1`: 7.33% (inactive); `O=C(Oc1ccc(Br)cc1C(=S)N1CCOCC1)c1cccc([N+](=O)[O-])c1`: -8.06% (inactive); `O=C(Nc1ccncc1)Nc1ccc(F)cc1`: 20.7% (inactive). The figure for `Cc1ccc(C(CNC(=O)Nc2ccccc2)N2CCN(C)CC2)cc1` (stereo unspecified) is -194% (active); for `CCOC(=O)c1c(NC(=O)COC(=O)c2ccc(S(=O)(=O)C(F)F)cc2)sc(C(=O)N(C)C)c1C` it is -12.2% (inactive). Next, `COc1ccc(NC(=O)CN2C(=O)NC(C)(c3ccccc3)C2=O)cn1` (stereo unspecified): -3.34% (inactive).

For `CNS(=O)(=O)c1ccc2c(c1)[nH]c(=S)n2C`, the activity change was 9.63% (inactive). The figure for `CCOC(=O)N1CCN(CC(=O)Nc2ccc(F)cc2)CC1` is -43.8% (inactive). As to `O=C(Nc1ccccc1-c1ccccc1)c1cccs1`, the activity change was 3.41% (inactive). For the compound `C[C@H](O)[C@@H]1C(=O)N2CCc3c([nH]c4ccccc34)[C@@H]2C[C@@H]1N(C)C(=O)Nc1ccc(F)cc1`, the activity change is -6% (inactive). As for `COc1ccc(S(=O)(=O)N2CCC(C(=O)NCCC(=O)Nc3ccccc3OC)CC2)cc1`, the activity change was 7.34% (inactive).

With `COc1ccc(Nc2nc(-c3ccccc3)cs2)cc1`, the activity change is -83.5% (active). Next, `C#CCOCCOCCOCCNc1nc(N2CCN(C(=O)[C@H](CCC(=O)O)n3cc(C(N)CO)nn3)CC2)nc(N2CCN(C(=O)[C@H](Cc3ccc(O)cc3)n3cc(C(N)[C@H](C)CC)nn3)CC2)n1` (stereo partly specified): -12.3% (inactive). Next, `O=C1CCC(=O)N1CCC(=O)N(C(=O)NC1CCCCC1)C1CCCCC1`: -16.1% (inactive); `CC(C)(C)C(=O)CN1C2=NCCN2c2ccccc21`: 7.56% (inactive); `Cc1ccc(S(=O)(=O)/N=C2\C=C(NS(=O)(=O)c3ccc(C)cc3)C(=O)c3ccccc32)cc1`: 17.4% (inactive). For the compound `O=C(Nc1cccc(NC(=O)c2ccccc2[N+](=O)[O-])c1)c1ccccc1Cl`, the activity change was -165% (active). With `O=C(CC(CC(=O)c1ccccc1)c1ccco1)c1ccccc1`, the activity change is -1.01% (inactive). The figure for `COc1ccc(CN2C(=O)C(CC(=O)NCc3cccc4ccccc34)CC(C(=O)N3CCOCC3)=C2C)cc1` (stereo unspecified) is 6.14% (inactive); for `Cc1onc(-c2ccccc2)c1-c1nnc(COC(=O)c2ccc(N(C)C)cc2)o1` it is -2.8% (inactive).
